A short description of assay [1]: A CellTox Green Cytotoxicity Assay to monitor cytotoxicity in HepG2 cells - 0 hour (AID 1224882). Also: nearly all actives have a fitted effect of over 35% in size. In short, it runs like this: (§1)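 First, HepG2 cells (600/well) mixed with reagent were plated; second, after 5 h at 37 C they received compounds via pintool; third, fluorescence was measured at 0 h through 40 h at 8 h intervals.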
Assay [2] is described as follows: A CellTox Green Cytotoxicity Assay to monitor cytotoxicity in HepG2 cells - 32 hour (AID 1224883). Also: nearly all actives have a fitted effect of over 50% in size. Also: potency is read from the fitted curve at half-maximal effect. In short, it runs like this: as §1
Assay [3] in a line: A CellTox Green Cytotoxicity Assay to monitor cytotoxicity in HEK293 cells - 8 hour (AID 1224884). Also: nearly all actives have a fitted effect of over 35% in size. In short, it runs like this: (§2)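 Dead-cell fluorescence measured kinetically: asymmetric cyanine dye, HEK293, 600 cells/well, 5 h settle, 23 nL cpd/DMSO, 37 C, reads 0–40 h every 8 h.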
Assay [4] is described as follows: qHTS RealTime-Glo MT Cell Viability Assay in HEK293 cells - 24 hour (AID 1224886). Also: nearly all actives have a fitted effect of over 50% in size. Also: potency is read from the fitted curve at half-maximal effect. The method in brief: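 Assay medium contained NanoLuc luciferase plus cell-permeant prosubstrate, added with HEK293 cells at 600 cells/well. After 5 h at 37 C/5% CO2 compounds were added; plates stayed at 37 C for 40 h with serial luminescence reads.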
A general note: In qHTS, concentration-response curves come from the screen itself.

A short description of assay [5]: qHTS RealTime-Glo MT Cell Viability Assay in HEK293 cells - 8 hour (AID 1224887). Also: nearly all actives have a fitted effect of over 50% in size. Also: potency is read from the fitted curve at half-maximal effect. In short, it runs like this:
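600 HEK293 cells per well, dispensed already mixed with RealTime-Glo MT reagents. Compound dosing came 5 h later. The same wells were read for luminescence at 0, 8, 16, 24, 32 and 40 h of exposure at 37 C.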

Assay [6] in a line: A CellTox Green Cytotoxicity Assay to monitor cytotoxicity in HEK293 cells - 16 hour (AID 1224888). Also: nearly all actives have a fitted effect of over 35% in size. In short, it runs like this: as §2
A short description of assay [7]: qHTS RealTime-Glo MT Cell Viability Assay in HepG2 cells - 0 hour (AID 1224889). Also: nearly all actives have a fitted effect of over 50% in size. In short, it runs like this:
(§3)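 qHTS, HepG2, 600 cells/well, RealTime-Glo (NanoLuc + prosubstrate) added with cells; 5 h preincubation; DMSO compound addition; 37 C; luminescence at 0/8/16/24/32/40 h.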

Assay [8] in a line: A CellTox Green Cytotoxicity Assay to monitor cytotoxicity in HepG2 cells - 8 hour (AID 1224890). Also: nearly all actives have a fitted effect of over 45% in size. Also: potency is read from the fitted curve at half-maximal effect. In short, it runs like this:
as §1

Assay [9] is described as follows: qHTS assay to identify small molecule antagonists of the androgen receptor (AR) signaling pathway using the MDA cell line in the presence of 0.5 nM R1881 - cell viability counter screen (AID 1259242). Also: nearly all actives have a fitted effect of over 45% in size. The method in brief:
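qHTS format. MDA-kb2 (MMTV-luc, AR/GR responsive) + cpd + 0.5 nM R1881 final, 16 hr 37C/0% CO2 → CellTiter-Fluor 30 min → fluorescence intensity.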

The target of assay [10] is Androgen receptor (Homo sapiens) (UniProt P10275). The experiment in a line: qHTS assay to identify small molecule antagonists of the androgen receptor (AR) signaling pathway using the MDA cell line in the presence of 0.5 nM R1881 (AID 1259243). Also: nearly all actives have a fitted effect of over 50% in size. Also: potency is read from the fitted curve at half-maximal effect. In short, it runs like this:
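Antagonist mode quantitative HTS in MDA-kb2 MMTV-luciferase cells, agonist R1881 at 0.5 nM final, 16 hr exposure at 37C and 0% CO2, luminescent detection.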

The nature of assay [11]: qHTS assay to identify small molecule phospholipidosis (PLD) inducers (AID 1259344; active = well fitted curve in the direction sought with a large enough effect; an effect the other way counts as inactive or inconclusive). In short, it runs like this: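 Read-out is LipidTOX Red fluorescence (ex 595/em 615) imaged in HepG2 cells after 24 h compound exposure at 37 C, with Hoechst nuclear counterstain (ex 352/em 461) allowing per-cell normalisation.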
Assay [12] can be described thus: qHTS assay to identify small molecule HDAC inhibitors - cell viability counter screen (AID 1259365). The method in brief:
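Cytotoxicity was gauged in wild-type HCT-116 cells after a brief 2hr treatment with DMSO-dissolved compounds at 37C and 5% CO2, using CellTiter-Glo luminescence developed for 30min at room temperature.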

A short description of assay [13]: qHTS assay to identify small molecule antagonists of the sonic hedgehog signaling (Shh) pathway - cell viability counter screen (AID 1259367). Also: nearly all actives have a fitted effect of over 55% in size. In short, it runs like this: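 Fluorescence read-out (CellTiter-Fluor, 1 hr at 37C) taken after 23 hr compound treatment of 3T3 Gli1-Luc cells stimulated with conditioned medium. Cells were seeded at 2,000 per well and pre-incubated 4 hr.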

Assay [14] is described as follows: qHTS assay to identify small molecule agonists of the sonic hedgehog signaling (Shh) pathway (AID 1259368; calls by dose curve; also: nearly all actives have a fitted effect of over 15% in size; also: potency is read from the fitted curve at half-maximal effect). In short, it runs like this: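 Quantitative high-throughput format using a Gli1-driven firefly luciferase reporter line derived from NIH/3T3 cells. After a 24 hr compound treatment at 37 C and 5% CO2, luminescence reported Gli1 response element activity.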

Assay [15] is described as follows: qHTS assay to identify small molecule antagonists of the sonic hedgehog signaling (Shh) pathway (AID 1259369; calls by dose curve; also: nearly all actives have a fitted effect of over 45% in size; also: potency is read from the fitted curve at half-maximal effect). In short, it runs like this:
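Stable Gli1-Luc reporter NIH/3T3 clone; quantitative HTS in stimulated mode with conditioned medium. Luminescence measured after 24hr compound treatment at 37 C.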

A short description of assay [16]: qHTS assay to identify small molecule antagonists of the estrogen receptor alpha (ER-alpha) signaling pathway using the BG1 cell line in the presence of 0.1 nM 17-beta-estradiol - cell viability counter screen (AID 1259241). Also: nearly all actives have a fitted effect of over 40% in size. The method in brief: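 Viability in VM7Luc4E2 cells after 22 hr compound exposure under 0.1 nM 17beta-estradiol stimulation, by CellTiter-Fluor.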

The nature of assay [17]: qHTS assay to identify small molecule HDAC inhibitors (AID 1259364).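 Also: wild-type HCT-116 cells with endogenous class I/II HDAC activity; top concentration of the series differs between compounds; nearly all actives have a fitted effect of over 45% in size.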 The method in brief:
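Quantitative high-throughput format: overnight-seeded HCT-116 cells got compounds for 2 hr at 37C; HDAC-Glo I/II reagent added, 30 min RT, luminescence measured.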

Assay [18] can be described thus: qHTS assay to identify small molecule agonists of the sonic hedgehog signaling (Shh) pathway - cell viability counter screen (AID 1259366). Also: nearly all actives have a fitted effect of over 50% in size. In short, it runs like this:
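Stable Gli1-Luc NIH/3T3 clone, 2,000 cells/well. Compound exposure 24hr at 37C. Read-out: CellTiter-Fluor fluorescence.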

Assay [19] in a line: qHTS RealTime-Glo MT Cell Viability Assay in HepG2 cells - 16 hour (AID 1224885). Also: nearly all actives have a fitted effect of over 50% in size. The method in brief:
as §3

In assay [20] the target is Estrogen receptor (Homo sapiens) (UniProt P03372). As to the kind of experiment: qHTS assay to identify small molecule antagonists of the estrogen receptor alpha (ER-alpha) signaling pathway using the BG1 cell line in the presence of 0.1 nM 17-beta-estradiol (AID 1259244). Also: nearly all actives have a fitted effect of over 50% in size. The method in brief:
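Reporter is a stably transfected luciferase under four estrogen responsive elements in VM7Luc4E2 cells expressing native full-length ER-alpha; inhibition of 0.1 nM (final) 17beta-estradiol-driven signal over 22 h is read by luminescence.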

Structures are written as SMILES. Results filed as inconclusive are left out. Activity calls are given as the source filed them. Unless noted, calls follow the shape of the dose curve; as a rule, active = well fitted curve in the direction sought with a large enough effect in the repeat runs; inconclusive = weak or mixed curves; inactive = no such curve, though single readings can be large; an effect the other way counts as inactive or inconclusive.

Androgen receptor (Homo sapiens), sequence (P10275 whole entry, looked up): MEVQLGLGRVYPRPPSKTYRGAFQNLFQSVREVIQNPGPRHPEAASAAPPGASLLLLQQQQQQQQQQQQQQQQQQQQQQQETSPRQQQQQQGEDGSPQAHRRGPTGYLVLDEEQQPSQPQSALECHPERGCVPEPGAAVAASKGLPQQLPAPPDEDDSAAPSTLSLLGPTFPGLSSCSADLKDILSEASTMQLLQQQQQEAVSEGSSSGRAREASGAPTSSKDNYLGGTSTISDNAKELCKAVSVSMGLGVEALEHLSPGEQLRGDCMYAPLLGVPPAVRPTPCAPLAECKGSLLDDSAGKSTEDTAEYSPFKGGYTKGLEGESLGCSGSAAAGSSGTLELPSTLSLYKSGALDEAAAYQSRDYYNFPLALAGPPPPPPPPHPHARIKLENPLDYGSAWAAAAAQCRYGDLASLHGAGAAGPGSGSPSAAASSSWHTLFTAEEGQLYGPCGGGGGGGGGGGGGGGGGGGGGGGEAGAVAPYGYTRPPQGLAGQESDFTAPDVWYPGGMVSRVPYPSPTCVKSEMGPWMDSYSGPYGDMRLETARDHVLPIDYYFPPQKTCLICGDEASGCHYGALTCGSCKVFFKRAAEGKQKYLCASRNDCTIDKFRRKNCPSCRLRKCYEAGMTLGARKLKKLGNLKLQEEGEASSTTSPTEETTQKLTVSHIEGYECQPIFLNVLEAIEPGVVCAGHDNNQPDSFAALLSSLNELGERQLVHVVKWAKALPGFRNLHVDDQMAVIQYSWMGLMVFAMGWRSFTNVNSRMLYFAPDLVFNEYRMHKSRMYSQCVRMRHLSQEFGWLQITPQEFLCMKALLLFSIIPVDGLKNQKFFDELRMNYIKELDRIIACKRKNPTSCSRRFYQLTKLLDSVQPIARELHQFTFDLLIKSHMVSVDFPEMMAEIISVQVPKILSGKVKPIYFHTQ
Estrogen receptor (Homo sapiens), sequence (P03372 whole entry, looked up): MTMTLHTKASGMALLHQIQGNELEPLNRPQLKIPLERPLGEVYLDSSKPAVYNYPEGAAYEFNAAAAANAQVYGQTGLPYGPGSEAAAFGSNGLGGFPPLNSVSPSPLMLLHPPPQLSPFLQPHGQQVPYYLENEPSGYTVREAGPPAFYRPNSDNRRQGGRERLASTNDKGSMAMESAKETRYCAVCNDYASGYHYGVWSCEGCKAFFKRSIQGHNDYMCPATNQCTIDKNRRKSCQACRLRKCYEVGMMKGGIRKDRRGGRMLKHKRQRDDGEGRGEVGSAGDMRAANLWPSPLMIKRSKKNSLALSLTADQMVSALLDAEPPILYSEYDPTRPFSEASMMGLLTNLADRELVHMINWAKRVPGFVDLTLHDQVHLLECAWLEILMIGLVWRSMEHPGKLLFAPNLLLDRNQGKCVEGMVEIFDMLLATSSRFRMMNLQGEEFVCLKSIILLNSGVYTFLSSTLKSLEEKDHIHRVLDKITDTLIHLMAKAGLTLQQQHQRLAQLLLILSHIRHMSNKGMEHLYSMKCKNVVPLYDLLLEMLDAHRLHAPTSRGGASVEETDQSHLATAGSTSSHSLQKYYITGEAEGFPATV

As for `COC1=C(OC)C(=O)C(CCCCCCCCCCO)=C(C)C1=O`, the Potency entry in assay [1], in assay [2], in assay [3], in [6], in assay [7] and in [8] was “inactive” each time. Further, the Potency entry in assay [9], in assay [11], in assay [12], in assay [13], in assay [14] and in assay [15] was “inactive” in each case. The Potency in [4] is 4.25 µM (active); in assay [5], 1.69 µM (active); in assay [10], 29.8 µM (active).

In the case of `CCc1oc2ccccc2c1C(=O)c1cc(I)c(O)c(I)c1`, the Potency entry in [1], in assay [2], in assay [3], in [4], in assay [5] and in assay [6] was “inactive” each time. The Potency result in [7], in assay [8], in assay [16], in [9], in assay [11] and in assay [17] was “inactive” throughout. For the same compound, the Potency result in assay [12], in assay [18], in [13] and in assay [14] was “inactive” each time.

In the case of `Nc1cc(Cl)c(O)c(Cl)c1`, the Potency result in assay [1], in assay [2], in assay [3], in assay [19], in [6] and in assay [7] was “inactive” throughout. The Potency entry in [8], in assay [16], in assay [9], in assay [10], in [20] and in assay [12] was “inactive” in each case. Moreover, the Potency result in [14] was “inactive”. In addition, the Potency in [5] is 43.6 µM (active).

Consider `C=CCCC(=O)/C=C/C1C(C)=CCCC1(C)C` (stereo unspecified), for which the Potency entry in assay [1], in assay [2], in assay [3], in [19], in [4] and in assay [5] was “inactive” in each case. For the same compound, the Potency entry in [7], in [8], in [16], in assay [9], in assay [17] and in [12] was “inactive” in each case. Moreover, the Potency entry in assay [13], in [14] and in assay [15] was “inactive” throughout.

Consider `C[Si](Cl)(c1ccccc1)c1ccccc1`, for which the Potency entry in [1], in [2], in assay [3], in [19], in [6] and in [7] was “inactive” throughout. For the same compound, the Potency entry in [8], in [16], in [9], in assay [20], in [12] and in [18] was “inactive” in each case. Further, the Potency entry in assay [13], in assay [14] and in [15] was “inactive” throughout.

Consider `CCCC[P+](C)(CCCC)CCCC`, for which the Potency entry in [1], in assay [2], in assay [3], in assay [19], in [5] and in assay [6] was “inactive” throughout. In addition, the Potency result in assay [7], in [8], in [16], in assay [9], in [20] and in [17] was “inactive” each time. Further, the Potency result in assay [12], in [18] and in assay [13] was “inactive” in each case. Besides, the Potency in assay [14] was 19.6 µM (active).

For `CC1(C)CCC[C@]2(C)[C@H]3CC(=O)O[C@]3(C)CC[C@@H]12`, the Potency result in assay [1], in [2], in assay [3], in [19], in assay [4] and in assay [5] was “inactive” each time. Besides, the Potency result in [7], in assay [8], in [9], in assay [20], in assay [12] and in [18] was “inactive” in each case. Besides, the Potency entry in [13] and in assay [14] was “inactive” throughout. The Potency in [15] is 30.6 µM (active).

For the compound `Nc1ccc(Oc2ccc(Cl)cc2)cc1`, the Potency entry in assay [1], in assay [2], in [3], in [19], in [6] and in [7] was “inactive” throughout. In addition, the Potency entry in assay [8], in assay [16], in assay [9], in assay [17], in assay [12] and in assay [13] was “inactive” throughout. Also, the Potency result in assay [14] is “inactive”. Also, the Potency in assay [4] is 24 µM (active).

In the case of `CC(C)=CCC1=C(O)c2ccccc2C(=O)C1=O`, the Potency result in assay [1], in assay [2], in assay [3], in assay [19], in [6] and in assay [7] was “inactive” in each case. The Potency entry in assay [8], in [10], in [17], in assay [12] and in assay [14] was “inactive” each time.

Consider `COc1c(C)c2c(c(O)c1C/C=C(\C)CCC(=O)OCCN1CCOCC1)C(=O)OC2`, for which the Potency result in [1], in assay [2], in assay [3], in assay [4], in assay [5] and in assay [6] was “inactive” each time. In addition, the Potency entry in [7], in [8], in [16], in assay [9], in [10] and in assay [20] was “inactive” each time. Besides, the Potency result in assay [11], in [17], in assay [12], in [18], in [13] and in assay [14] was “inactive” in each case. For the same compound, the Potency result in assay [15] was “inactive”.

Regarding `Cc1ccc(-c2ccccc2)cc1`, the Potency entry in assay [1], in [3], in assay [19], in [5], in [6] and in assay [7] was “inactive” throughout. In addition, the Potency result in assay [16], in assay [9], in [17], in assay [12], in assay [18] and in assay [13] was “inactive” throughout. Also, the Potency result in assay [14] and in assay [15] was “inactive” in each case. Moreover, the results for the Potency in assay [2] and in [8] were 43.6 µM (active) and 49 µM (active), respectively.

For the origin of these results see PubChem BioAssay (Tox21).
